The list is not random: actives were taken first. Their share in the collection is about 12%.
Lmaj promast = Leishmania major promastigote growth inhibition; Leishmania major promastigotes, resazurin fluorescence viability; inhibition, % at 10 µM; actives 9% (n = 200,000); AID 1063; in the data active means inhibition above about 50%;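 further: promastigotes grown with compound for 44 hours at 28 °C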
Cl transport mod = modulates chloride dependent transport by human KCC2 | Q9H2X9 | KCC2 cells, thallium flux FluoZin-2 fluorescence | B-score of Tl+ flux slope (higher = more flux/activation; lower = inhibition) at 10 µM | actives 2.2% (n = 190,000);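 active means thallium flux slope and its plate-corrected score both differing from the plate sample mean at a set confidence after two filtering rounds, in either direction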;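 further: slope of fluorescence scaled to starting intensity during 10 to 20 s after thallium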
WT yeast gro inh = growth inhibition of WT yeast, mitochondrial fusion screen; mitochondrial fusion phenotypic screen, WT strain; inhibition, % at 10 µM; actives 2.1% (n = 190,000); AID 1362; in the data active means inhibition above about 58%; tested in S. cerevisiae
Ins promoter up = MIN6 insulin promoter up-regulation. z-score at 5 µM. actives 0.3% (n = 190,000). AID 1625. MIN6 insulin promoter-GFP reporter, high-content imaging; stronger effect = higher value;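 active means z-score above 3 at 5 µM with at least 500 cells counted in the well; inconclusive means wells under 500 cells, flagged as cytotoxic or low count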
ROMK mod = human ROMK K+ channel modulation, primary screen. Tet-inducible ROMK, thallium flux fluorescence; actives lie on both sides. AID 1918. P48048. B-score at 10 µM. actives 2% (n = 130,000);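 active means signal ratio slope over the read window, or its plate-corrected B-score, at least 3 SD from the plate mean, either direction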;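 further: B-score of the F/F0 ratio slope over 7 to 12 s after thallium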
INS promoter inh = TRM-6 insulin promoter activity inhibition; actives 0.9% (n = 130,000); TRM-6 cells (human fetal islet line), insulin promoter-eGFP reporter, imaging; reporter expression induced with tamoxifen; inhibition, % at 2 µM;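 active means inhibition above the mean plus 3 SD, with well images judged a real hit on visual review, cut at about 60% in these data, passing the limit was not always enough; inconclusive means inhibition over the cutoff but images rejected on review; inactive means inhibition not above the cutoff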
Numbers without * were called inactive; ? = inconclusive; . = not tested or not shown.

SMILES	Lmaj promast	Cl transport mod	WT yeast gro inh	Ins promoter up	ROMK mod	INS promoter inh
CCN=C1SC(CC(=O)NC(N)=O)C(=O)N1CC (stereo not drawn)	-3	0.61	7	0.48	-0.043	.
CCN(Cc1ccccc1)C(c1ccc(C)cc1)c1nnnn1C(C)(C)CC (stereo not drawn)	19	0.55	-19	-2.4	.	-15
Cc1cc(=O)oc(C)c1C(=O)Nc1ccc2nsnc2c1	-8	.	94*	.	-0.099	.
O=C(Nc1ncc(Cc2ccccc2)s1)c1cccs1	6	-0.68	49	-0.71	1.4	-48
Cn1nccc1C(=O)N1CCCC(C(=O)c2cccc3ccccc23)C1 (stereo not drawn)	-3	-0.8	18	.	-0.47	30
COc1ccc(/C=C2\Cc3ccccc3C2=O)cc1OC	.	-0.7	.	-0.01	.	.
Clc1ncnc2scc(-c3ccc(Br)cc3)c12	94*	0.55	25	0.24	0.67	41
CCOC(=O)C(Cc1ccc(O)cc1)NC(=O)CNC(=O)C(CC(C)C)NC(=O)OC(C)(C)C (stereo not drawn)	57*	-1.5	-3	2.1	1	-12
COC(=O)CON1C(=O)c2ccccc2C1=O	-2	0.72	12	-0.09	-0.081	-60
CCCOc1ccc(-c2nn(-c3ccccc3)cc2/C=C2\SC(=S)N(C3CCS(=O)(=O)C3)C2=O)cc1 (stereo not drawn)	4	-0.0054	-37	4.8*	.	24
Cc1cc(=O)[nH]c2c(C)c(N)ccc12	-6	.	13	-0.07	.	6
COc1cc(NC(=O)C(=O)NNC(=O)C2CCCCC2)c(OC)cc1Cl	19	51*	-10	0.65	0.94	30
Cc1ccn2cc(-c3cccc(NC(=O)c4ccccc4)c3)nc2c1	72*	-1.6	3	0.76	-0.35	41
CN(Cc1nnc(SCC(=O)NCCc2ccccc2)n1C)S(=O)(=O)c1ccccc1	-4	-0.036	8	.	-1	-83
CN(C)CCCN(C(=O)/C=C/c1cccs1)c1nc2c(F)cccc2s1	97*	-0.027	47	0.13	-0.51	-100
Cc1ccccc1/C=N/Nc1nc2ccccc2[nH]1	79*	.	23	-1.1	1.8	7
CN(Cc1ccccc1NS(=O)(=O)c1ccc(Cl)cc1)C1CCCCC1	7	0.88	16	-0.93	-1.1	-27
COc1cc(/C=C(\C#N)C(=O)NC2CCCCC2C)ccc1OS(=O)(=O)c1ccc(C)cc1 (stereo not drawn)	100*	-0.37	23	-0.07	.	.
CC(=O)N1CCN(c2ccc([N+](=O)[O-])cc2)CC1	-2	-0.22	15	-1.5	0.67	33
CCc1nnc(NS(=O)(=O)c2ccc(N/C=C\C(=O)c3cccc4ccccc34)cc2)s1	-7	-2.3	-1	0.22	0.87	16
CCc1nn(C(C)C(=O)N2CCN(Cc3ccccc3)CC2)c(=O)c2cc3occc3n12 (stereo not drawn)	-12	-1.7	58*	0.3	.	19
O=C(Nc1cccc2cccc(NC(=O)c3ccco3)c12)c1ccco1	-3	-1.2	16	-0.91	-0.041	-317
C=CCOc1ccc(/C=N/NC(=O)CN(c2cc(Cl)ccc2OC)S(=O)(=O)c2ccc(C)c([N+](=O)[O-])c2)cc1	97*	0.73	-3	-0.14	-1.7	24
CCN(CC)c1cnn(C/C(=N\OC)c2ccc(Cl)cc2)c(=O)c1Br	8	-3.7*	8	-0.24	.	-136
Cc1cc(C(=O)CCl)c(C)n1-c1ccon1	97*	0.011	-13	-0.66	-0.068	82*
SMILES	Lmaj promast	Cl transport mod	WT yeast gro inh	Ins promoter up	ROMK mod	INS promoter inh
O=C(Nc1cccc(-c2nc3ccccc3o2)c1)c1cccnc1	3	-0.45	-12	-1.8	0.04	-33
CC(C)CC(=O)Nc1nc(=S)ss1	-11	-0.022	9	-0.8	1.3	.
CC1CN(c2nc3c(c(=O)n(C)c(=O)n3C)n2Cc2c(F)cccc2Cl)CC(C)O1 (stereo not drawn)	8	-0.17	-2	0.15	.	.
Cc1[nH]c2ccccc2c1C(=O)CN1C(=O)NC2(CC(C)CC(C)(C)C2)C1=O (stereo not drawn)	90*	0.066	3	-0.82	.	27
Cc1ccc2c(C)nc(Nc3nc(CSc4nc5ccccc5[nH]4)cc(=O)[nH]3)nc2c1	100*	-0.83	10	-1.3	.	13
CC1CCN(CCc2nc3cc(NS(=O)(=O)c4ccc(F)cc4)ccc3n2C)CC1	99*	0.042	-11	-0.04	.	43
Cc1cc(=O)[nH]c(N/N=C/c2c[nH]c3ccccc23)n1	.	.	.	-0.34	.	.
COc1ccc(NC(=O)CCCN2C(=O)CCC2=O)cc1Cl	2	0.63	8	0.63	0.16	35
CN(C)S(=O)(=O)c1ccc(Cl)c(C(=O)Nc2cccc([N+](=O)[O-])c2)c1	3	-1.9	8	1	-0.24	6
Cc1ccc([N+](=O)[O-])cc1-c1ccc(/C=C(\C#N)c2[nH]nc(N)c2C#N)o1	75*	-0.055	-48	-0.04	0.44	43
CCOc1ccc(C(=O)N/N=C(\c2ccccc2)c2ccccn2)cc1	99*	-0.1	69*	-1.4	.	-29
CCNc1nc(NC(C)(C)C)nc(N2CCCCC2)n1	95*	-0.44	78*	-1.1	-1	35
COc1cccc2[nH]c3c(=O)n(CCN(C)C)cnc3c12	.	.	.	0.56	.	.
O=C(O)c1cccc(Oc2ccc([N+](=O)[O-])cc2)c1	59*	0.12	11	2	0.62	5
CC1Cc2nc(SCC(=O)N3CCc4ccccc43)n(C)c(=O)c2S1 (stereo not drawn)	5	-2.1	1	0.29	.	-18
CC(C)(C)C1CCC(C(=O)OCC(=O)c2ccc[nH]2)CC1 (stereo not drawn)	57*	-0.42	50	0.16	.	28
N#CCCn1cc(/C=C(\C#N)c2nc3ccccc3s2)c(-c2ccc(F)cc2)n1	4	-0.03	-9	0.44	.	74*
C[C@H](NC(=O)CCCn1nnc2ccccc2c1=O)C(=O)O	.	0.66	.	-0.12	.	.
COc1ccc(C2/C=C\CN(Cc3ccco3)CC(=O)N2Cc2ccc(F)cc2)cc1 (stereo not drawn)	.	2.7	.	.	.	.
CCN1CCc2c(C#N)c(N3CCOCC3)nc(NCc3ccccc3)c2C1	21	0.32	8	-1.2	-1.7	-43
O=C(NC(=S)NC(=O)c1ccccc1F)c1ccccc1F	-9	2.7	-11	0.4	0.15	8
CCOC(=O)c1ccc(Nc2ncnc3ccccc23)cc1	17	-0.89	9	-0.23	0.41	-21
COCCN1Cc2cccc(C(=O)NC3CCCCCC3)c2C1=O	7	0.092	71*	-0.26	0.028	17
CNCCCOc1cccc(OC(C)C)c1	1	0.4	-9	.	0.53	-41
Cc1nc(Nc2ccccc2)sc1-c1ccccc1	-1	0.64	64*	-0.16	0.99	53
